Laboratory results as given in PubChem BioAssay AID1508600 (Functional Genomics Laboratory (NCATS/FGL), 2020).
Screen size: about 53,000 sequences; about 3,700 (7%) were called active. The entries come from a sample that favours actives as a whole. Unmarked numbers belong to inactive results.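 How the source made its calls: active means gene knockdowns whose robust z-score for IL-1 alpha signal is at least 2 or at most -2, so actives lie on both sides; inactive means the rest.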

experiment: Components of the Cytosolic LPS Sensing Pathway: Gene Identification via Genome-wide siRNA Screen; conditions: RAW264.7 macrophages, IL-1a HTRF, actives lie on both sides, screened at 100 nM (by protocol), cells primed 5 h with Pam3CSK4 first;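 further: robust z of the log signal after scaling to non-targeting control siRNA wells of the plate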
In short: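 Using IL-1a HTRF as read-out, the screen measured release from RAW264.7 cells after 48h siRNA knockdown (100 nM), 5 h Pam3CSK4 priming and 24 h cytosolic LipidA. Values were expressed relative to negative-control wells as robust z-scores.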

Sequence | z-score
CCAAGUCGGACUUACGGUUTT against Cnpy3 | -1.65
GGUUAAAGUUAAAUCUGUCTT against C6 | -2.35 (active)
CCAGUCCUUGAAAAGAGCUTT against Olfr128 | -2.35 (active)
GCCAAGAGUUUGAUAUAUATT against Plekhg3 | 1.79
GGAAAACACGAGUUUCCCUTT against Arrdc4 | 1.56
GGCAUCAACAGAAUAACCATT against Tomm34 | -1.31
GGACAGCAGCAACAACAUCTT against Dnase1l3 | -2.04 (active)
GGAUGCUAUAAAGAAUGCCTT against Prpf39 | -1.19
GGCACUUAAGGAAAUUGGGTT against Bloc1s1 | -2.02 (active)
GGACUUCGUGAACAAGAUCTT against Grin2b | -0.439
GGCACAUUGUGGUGUCUUGTT against Pycr1 | -3e-05
GCACUUACUCUUCAACGGGTT against Yae1d1 | 1.87
GGACAAAAGGCAAUCUACATT against Mettl18 | 2.8 (active)
GGAAAUUCAAAAAGUGUGUTT against Aplf | -2.25 (active)
CCCAGGCACUUGUUUACAGTT against Stim2 | -0.454
GGAAGUCCAACUUCUUCCATT against Ebf4 | -0.153
GGAUACCCUGGAGUUUAUATT against Prss42 | 0.941
GGACGACUGGAAGUUUUCUTT against 5830411N06Rik | 3.95 (active)
GGUUGAAUCCUAAGAAUGUTT against Edc3 | 0.39
GGCUUACCUGAACUUUCUGTT against Degs2 | -0.381
GGUCUGUGAGGAACAAAAGTT against Ccnd2 | -2.26 (active)
CGAUGGUGAUUCCCAUGUUTT against Olfr996 | 0.529
GGAAACCUUUACCAUAAACTT against Epdr1 | -2.35 (active)

Sequence | z-score
GCAACUAGCGUGUGUUCCUTT against Arpc1a | 2.4 (active)
GGAGAAGAAGAUUUUUGGCTT against Gpr108 | -0.684
GGGAUUUUGUGAUGUCCGCTT against Mmp23 | 0.422
GCGUAUUUGGUGUUAAAAATT against Iars | 0.417
GGGAAGUGCAUGCUCAUCUTT against Smarcal1 | -0.187
CCCUCAAAGUCAUUUCAAATT against Cfap43 | -1.61
CCCUUGUCCAGUGUGAGUUTT against Tmem184b | 1.07
CCAGUUCGAUGUGGUAAUATT against St3gal5 | 1.11
UAUUGUCACCGUCUUAGGCTT against Olfr1028 | -2.84 (active)
GGGAAACAGAUGAAAGAGUTT against Relch | 0.0344
GGAGAAAGUGUCCUCUGUGTT against Olfr924 | -2.41 (active)
GGAGAUAAAAAUCCAAGCATT against Stx19 | 0.274
GGUAAUGAAGGAACUGGAUTT against S100a1 | 0.0105
GGUGGACUUGUACCUCUUCTT against Tnks | -0.0808
GGUCCGAGAGACAUUGGCATT against Lmx1b | -0.118
GGGUAUGCAGAAGGGAACATT against Nrap | 0.424
GGAGACUGUCUAAUAAAAATT against Medag | 0.0572
GGUACAUGAUCAAUUUAGATT against Tspyl4 | 0.726
CGAUGAUCGGCUCAACAAGTT against Rplp2 | -0.401
GCUUCCUAGAUCAUGACUGTT against Ube2g2 | -0.318
UUGGCUGCAUUAUCAUGAGTT against Olfr311 | -0.419
GGAAAUAAAGUCCAUAGAATT against B3gnt3 | 0.00261
GCCCUUAGCUGCAUGAAUUTT against Laptm4b | -0.661

Sequence | z-score
GCAGAGCUAGCUGAAUUGCTT against Urb2 | -0.156
GGAGCAACUAAUGAAGAAATT against Dnajc22 | -0.064
GCUGGAAUACGGAAAAUGGTT against Gbe1 | -1.56
CCCAACAUUAUCUUGGACCTT against Mrgpra8 | -0.26
GUAAUUCACAGCCUCUCCGTT against Pitx3 | 1.03
CCACGCUCUCAAGGUAUAGTT against Cyp2d22 | -2.81 (active)
GCUAGAAGCUUUCUAUUCUTT against Hsph1 | 1.68
CCUUAGGCAUGGUCUGGACTT against Gal3st2 | 0.897
CCAAUUUUCAAGAUCGGUCTT against Pakap | 0.347
GGACCUUUUGUCUAUAAUGTT against Arl4c | 0.759
CCAAAGAUGUUAUUGGACCTT against Olfr1152 | -1.1
GGAUCAAAUUCUACCUUAGTT against Tbc1d5 | -0.595
GCCUAUCAAUGUGUAUCUUTT against Tcf21 | -0.497
CCUGAGUCAGAUUCAUUUATT against Pten | 0.292
GGUCUAUCUGAAGAACAGUTT against Xpo5 | 1.02
GGAUCACUAACUUUUCCAATT against Trpc3 | 3.46 (active)
GGAGCAGCUGAGAGAAAAATT against Ccdc144b | -0.413
GGUUGUUGGAAAAGAUGAATT against Ids | -1.55
GGUGCUGAUGGGAGAUAGUTT against 1700010H22Rik | -0.851
CGACUUUUCUCAUUAUGAGTT against Ythdf1 | -2.58 (active)
GCAACCUCAUACCAAAGAGTT against Zfyve26 | 0.211
GGUAUCACUACUUUUUAGUTT against Eri3 | -0.742
GGGAAUUUGGUAUCAAUUUTT against Epgn | 1.7
